LGR2 antag: inhibitors of bursicon-induced LGR2 CRE-luciferase signal, primary screen, cell-based, HEK293, CRE-luciferase reporter, bursicon stimulation. Drosophila bursicon receptor LGR2 (rickets). bursicon-stimulated, 4 h. inhibition, % at 9.99 µM. 380,000 compounds, 0.35% hits. AID 720647, 2013;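 active = drop in luminescence signal, shown as inhibition above about 50% in the replicate tests, limit read from the data, passing the limit was not always enough; inconclusive = probably only some replicates passing the limit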;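 note: agonist challenge used bursicon conditioned medium at about half maximal strength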
PAX8 inh HTS: inhibitors of PAX8-driven TPO luciferase reporter, primary screen, RMG-I cells, single concentration; SteadyGlo, 24 h; inhibition, % at 12.6 µM; 360,000 compounds, 1.2% hits;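 active = mean replicate inhibition at least 60% with every replicate also reaching 60%; inconclusive = only one of the two criteria is met; inactive = mean below 60% and not all replicates reaching 60%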;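 note: luciferase light reporting Pax8 driven TPO promoter activity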
Shn3 inh set2: reduction of Shn3 3'UTR firefly luciferase signal, primary screen, Schnurri-3 inhibitor project, cell-based, Clone20 osteoblasts, set 2; Clone20 osteoblast Shn3 3'UTR firefly luciferase, 24 h; inhibition, % at 12.5 µM; 360,000 compounds, 0.52% hits; AID 588674, 2011;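 active = mean inhibition of at least 75% with every replicate also reaching 75%; inconclusive = mean inhibition at least 75% but some replicate below; inactive = mean inhibition below 75%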
EWS-Fli block: EWS/Fli-driven NR0B1 reporter inhibitors, primary screen, A673 cells, NR0B1 luciferase, luminescence, MLPCN library; viability-normalised; inhibition, % at 12.6 µM; 350,000 compounds, 0.67% hits; AID 651661, 2012;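 active = mean inhibition of at least 50% after viability correction, with every replicate also passing that limit; inconclusive = mean reaches 50% but only one of two replicates passes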;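 note: firefly luciferase signal divided by Alamar Blue viability fluorescence both relative to DMSO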
LMP1 NFkB inh: EBV LMP1-driven NF-kappaB luciferase reporter inhibitors, primary screen, cell-based, luminescence, single point; LMP1-induced NF-kappaB luciferase reporter cells; inhibition, % at 12.5 µM; 350,000 compounds, 0.69% hits; in the data active = inhibition above about 41%; inconclusive = no clear call, values can overlap the other calls
MITF TRPM1 inh: inhibitors of MITF-dependent TRPM1 promoter reporter, primary screen, cell-based, SK-MEL-5, single point, luciferase; SK-MEL-5 TRPM1 promoter luciferase, 24 h; inhibition, % at 12.5 µM; 330,000 compounds, 0.83% hits;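 active = mean inhibition across replicates of 60% or more, whatever share of single replicates reaches that level; inconclusive = some that reach 60%, reason not given; inactive = mean inhibition across replicates below 60%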
Large screens that a line does not name were inactive; ! = not confirmed by another sample. The list is not random: actives were taken first. Their share in the collection is about 2.2%.

C=CCN=C1NC(c2cccc(Cl)c2)C(C(=O)OC)=C(C)N1Cc1ccc(C(F)(F)F)cc1 (stereo unspecified)	none (no result: Shn3 inh set2, LMP1 NFkB inh, MITF TRPM1 inh)
CCOc1ccc(N/C=C/C(=O)c2ccccc2)c([N+](=O)[O-])c1	LGR2 antag 91, EWS-Fli block 60
COc1cccc(-c2ccc(C3[C@@H]4CN(C(=O)C5CC5)C[C@H]3N4)cc2)c1 (stereo partly specified)	LGR2 antag 62!, PAX8 inh HTS 80! (no result: Shn3 inh set2, LMP1 NFkB inh, MITF TRPM1 inh)
COc1ccc(-c2ccc(C3[C@@H]4CN(Cc5cc(OC)cc(OC)c5)C[C@H]3N4)cc2)cc1 (stereo partly specified)	PAX8 inh HTS 86! (no result: Shn3 inh set2, LMP1 NFkB inh, MITF TRPM1 inh)
CSc1cccc(NS(=O)(=O)c2ccc3c(c2)CCN3C(C)=O)c1	Shn3 inh set2 88.8
CCN1CCN(c2sc(S(C)(=O)=O)nc2S(=O)(=O)c2ccc(C)cc2)CC1	PAX8 inh HTS 71
CC1=NN(c2ccc(C)c(C)c2)C(=O)/C1=C\C=C\c1ccc([N+](=O)[O-])o1	PAX8 inh HTS 70.0, Shn3 inh set2 94.8, EWS-Fli block 66.9, MITF TRPM1 inh 83.5 (no result: LGR2 antag)
COc1ccc(O)c(/C=N/NC(=O)c2ccc(CSc3nc(C)cc(C)n3)cc2)c1	Shn3 inh set2 88 (no result: LGR2 antag, MITF TRPM1 inh)
COCc1nn2c(N)c(C#N)cnc2c1-c1ccccc1	Shn3 inh set2 95.5 (no result: LGR2 antag, PAX8 inh HTS, EWS-Fli block)
C#CCN(C[C@@H]1[C@@H](OC(=O)NCc2ccc(OC)c(OC)c2)[C@@H](OC(=O)NCc2ccc(OC)c(OC)c2)Cn2c(=O)n(CCCCCC)c(=O)n21)S(=O)(=O)c1ccc(C)cc1	none (no result: MITF TRPM1 inh)
O=C(Nc1cccc(C(F)(F)F)c1)Nc1nnc([C@H]2C[C@H](O)[C@@H](CO)O2)s1	none (no result: LMP1 NFkB inh, MITF TRPM1 inh)
COc1ccc(CCN2CCC(Nc3nc4ccccc4n3Cc3ccc(F)cc3)CC2)cc1	PAX8 inh HTS 74, MITF TRPM1 inh 96
O=C(C[C@@H]1C[C@H]2c3cc(NC(=O)Cc4ccncc4)ccc3O[C@H]2[C@@H](CO)O1)NCc1ccccn1	none (no result: Shn3 inh set2, LMP1 NFkB inh, MITF TRPM1 inh)
CN1C(=O)c2cc(NC(=O)c3cnccn3)ccc2OC[C@@H]2O[C@H](CC(=O)O)CC[C@H]21	none (no result: Shn3 inh set2, LMP1 NFkB inh, MITF TRPM1 inh)
Cc1ccc(S(=O)(=O)/N=C2\C(=O)c3ccccc3C([O-])=C2n2cc[n+](CCC(C)C)c2)cc1	MITF TRPM1 inh 69 (no result: LGR2 antag, PAX8 inh HTS, EWS-Fli block)
C=CC[n+]1c(/C=C2\C=Cc3cc(C)ccc3N2CC)ccc2ccccc21	PAX8 inh HTS 88, Shn3 inh set2 93, LMP1 NFkB inh 45, MITF TRPM1 inh 78
C#CCN(C[C@@H]1[C@@H](OC(=O)NC2CCCC2)[C@@H](OC(=O)NC2CCCC2)CN(C(=O)OC(C)C)N1C(=O)OC(C)C)S(=O)(=O)c1ccc(C)cc1	PAX8 inh HTS 79.2 (no result: MITF TRPM1 inh)
O=C(C[C@@H]1C=C[C@@H](NC(=O)Nc2ccccc2F)[C@H](CO)O1)NCc1ccc(F)cc1	none (no result: Shn3 inh set2, LMP1 NFkB inh, MITF TRPM1 inh)
C[C@H]1CN([C@@H](C)CO)C(=O)c2cc(-c3ccc(C#N)cc3)cnc2O[C@H]1CN(C)C(=O)c1ccccc1	none (no result: PAX8 inh HTS, Shn3 inh set2, LMP1 NFkB inh, MITF TRPM1 inh)
N#C[C@@H]1[C@@H](c2ccc(-c3cccc(F)c3)cc2)[C@@H](CO)N1C(=O)NC1CCCCC1	none (no result: PAX8 inh HTS, Shn3 inh set2, LMP1 NFkB inh, MITF TRPM1 inh)
COc1cc(C2C(C#N)=C(N)Oc3cc4c(cc32)OCO4)cc(OC)c1OC (stereo unspecified)	PAX8 inh HTS 96, EWS-Fli block 62, MITF TRPM1 inh 77
CC(C)(C)OC(=O)NCc1ccc(CNC(=O)c2[nH]cnc2C(=O)N[C@@H](Cc2ccccc2)C(=O)OC(C)(C)C)cc1	PAX8 inh HTS 76.1
Cc1ccc(C)c2sc(N3CCN(C(=O)c4ccc([N+](=O)[O-])o4)CC3)nc12	none
C[C@@H]1CN([C@H](C)CO)C(=O)c2cc(C#CC3CCCCC3)cnc2O[C@@H]1CN(C)Cc1ccncc1	none (no result: PAX8 inh HTS, Shn3 inh set2, LMP1 NFkB inh, MITF TRPM1 inh)
COc1cccc(C(=O)C(C#N)=C(SC)SC)c1	MITF TRPM1 inh 82.3
Cc1ccn2cc(-c3ccc(O)c(O)c3)nc2c1	Shn3 inh set2 87
CO[C@@H]1CN(C)C(=O)c2ccc(NC(=O)C3CC3)cc2OC[C@@H](C)N(Cc2ccccc2)C[C@H]1C	none (no result: PAX8 inh HTS, Shn3 inh set2, LMP1 NFkB inh, MITF TRPM1 inh)
C[C@]12c3[nH]c4ccccc4c3CCN1C(=O)C(CC(=O)NCCc1ccccn1)C[C@@H]2C(=O)N1CCCCC1 (stereo partly specified)	none

Source: PubChem BioAssay (Broad Institute)
